High-throughput results from PubChem.
PrPC TRFRET = inhibitors of human cell surface prion protein PrPC. 0.43% of 370,000 active. TR-FRET read-out. inhibition, % at 13.8 µM; in the data active means inhibition above about 24%; further: 0% = median of the test wells and 100% = reference compound wells
BJeLR lethal = BJeLR cell viability loss | BJeLR (HRASV12) viability, CellTiter-Glo ATP luminescence, 48 h | inhibition, % (concentration not given with the values) | 0.17% of 300,000 active; in the data active means inhibition above about 50%
Mtb FBA inh = inhibitors of M. tuberculosis fructose-bisphosphate aldolase | P9WQA3 | AID 588726 | 2.3% of 360,000 active | inhibition, % at 1 µM | purified M. tuberculosis FBA, fluorescence read-out; in the data active means inhibition above about 27%;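 further: 0% = vehicle and 100% = reference inhibitor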
Target sequence (P9WQA3 whole entry, looked up): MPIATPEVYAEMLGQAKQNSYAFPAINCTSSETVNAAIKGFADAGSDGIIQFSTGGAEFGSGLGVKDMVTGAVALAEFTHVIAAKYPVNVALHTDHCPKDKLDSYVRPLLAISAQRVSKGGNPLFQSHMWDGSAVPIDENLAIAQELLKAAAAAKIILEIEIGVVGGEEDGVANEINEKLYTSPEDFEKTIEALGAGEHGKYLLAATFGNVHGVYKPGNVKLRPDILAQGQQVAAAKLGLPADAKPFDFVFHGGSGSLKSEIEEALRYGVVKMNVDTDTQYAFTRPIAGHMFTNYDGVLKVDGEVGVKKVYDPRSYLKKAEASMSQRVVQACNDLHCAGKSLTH
RecA splice inh = Mtb RecA intein splicing inhibition; P9WHJ3; 0.75% of 290,000 active; cell-free RecA intein splicing, fluorescence; AID 2221; inhibition, % (no concentration beside the values); in the data active means inhibition above about 30%;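 further: 0% = vehicle wells and 100% = reference inhibitor control wells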
GDH-TPI inh = GDH-TPI coupled enzyme inhibition counter-screen. 1.2% of 360,000 active. inhibition, % at 4.8 µM. GDH-TPI coupled enzyme counterscreen, NADH absorbance. AID 588335; in the data active means inhibition above about 30%;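 further: 0% = DMSO wells and 100% = wells lacking the enzyme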
Numbers without * were called inactive; i = inactive; / = no result given; + = active, no number. In the library only some 4.2% were active in any assay of this set; here they are far more common.

SMILES | PrPC TRFRET | BJeLR lethal | Mtb FBA inh | RecA splice inh | GDH-TPI inh
O=C(N/N=C/c1ccncc1)c1cc2c(ccc3ccccc32)o1 | -9 | 0 | 3 | -4 | 47*
CCN1C(=O)/C(=C\c2cccc(OC(=O)c3ccco3)c2)SC1=S | 2 | -3 | 2 | 1 | 2
O=C1/C(=C/Nc2cccc([N+](=O)[O-])c2)CCc2ccccc21 | -8 | -9 | -2 | 60* | 20
COc1cccc(C(=O)NCCCNc2nc3cc(C)cc(C)c3cc2C#N)c1 | -6 | / | 9 | / | -1
CC[C@H](CCCc1ccc(OC)cc1)CCC(=O)N1CCOCC1 | -4 | / | / | / | /
CN(C)S(=O)(=O)c1ccc(-c2cn3ccccc3n2)cc1 | 10 | -3 | 160* | 2 | 7
Cc1ccc(-c2nc(C#N)c(NCC3CCCO3)o2)cc1 (centres undefined) | -12 | 5 | 180* | -1 | 6
COc1ccc(-c2c(-c3cccc(C)c3)oc3ccc(-c4ccc5c(c4)OCO5)cc23)cn1 | 1 | 5 | 3 | 3 | 5
Nc1ccc(N(CCO)CCO)cc1 | -7 | 3 | -2 | 63* | 3
O=C(CN1CCCc2ccccc21)NCc1ccccc1F | 3 | / | / | / | /
COc1cccc(N2CCN(CC(=O)N(C)Cc3ccccc3Cl)CC2)c1 | -8 | / | / | / | /
CC1CCN(Cc2c(O)ccc3c(=O)c(-c4nc5ccccc5s4)c(N)oc23)CC1 | -2 | 9 | 9 | 1 | 16
CCCCCCCCCC[n+]1cccc2c3ccccc3ccc21 | 24 | 60* | 29* | 20 | 4
CCOCCCNC(=O)c1cc(Cl)c(NC(=O)C2=C(C)OCCS2)cc1OC | 4 | 3 | 3 | 2 | -1
COc1cc(OC)c(OC)cc1/C=N/NC(=S)NCC1CCCO1 (centres undefined) | 1 | 1 | 14 | 0 | 34*
COC(=O)C[C@@H]1CC[C@H]2[C@H](COc3ccc(NC(=O)c4cccc(C(F)(F)F)c4)cc3C(=O)N2C)O1 | -4 | / | / | / | /
COc1ccc2ccc3cccc[n+]3c2c1 | -6 | / | 134* | / | -2
O=C(Nc1ccccc1Oc1ccccc1)NC1CCCCN(Cc2ccc(Cl)cc2)C1=O (centres undefined) | -4 | / | / | / | /
O=C(Nc1cccc(F)c1)/C(=C\c1ccco1)NC(=O)c1ccco1 | 2 | 4 | 0 | 1 | 39*
Cc1c(N=Cc2c(O)n(Cc3ccccc3)c(=O)[nH]c2=O)c(=O)n(-c2ccccc2)n1C | 5 | 4 | -3 | / | 17
CCCCOCCCNC(=O)C[C@@H]1C(=O)N2CCCC3=C2[C@@]1(C(=O)OC)CCCC3 | 4 | / | / | / | /
CCOC(=O)Cc1c(C)nc2c(-c3ccc(Cl)cc3)c[nH]n2c1=O | -7 | 10 | 56* | 0 | 21
COc1ccccc1NC(=S)N/N=C/c1ccc(O)cc1 | -2 | 13 | 3 | 3 | 33*
CNC(=O)N(O)C1N(/N=C/c2ccc(SC)cc2)C(=S)SC1(C)C (centres undefined) | 9 | 5 | 0 | -15 | 36*
Clc1ccccc1/C=C/c1ccnc2ccccc12 | -4 | 2 | 7 | 22 | 8
SMILES | PrPC TRFRET | BJeLR lethal | Mtb FBA inh | RecA splice inh | GDH-TPI inh
COC(=O)/C=C1\S/C(=N/N=C/c2ccc(Cl)cc2)NC1=O | 4 | -4 | -1 | 0 | 35*
O=C1CCC/C1=C/Nc1ccc(Cl)cc1 | 0 | -2 | -2 | 0 | 32*
C#CC[N+](C)(C)CCCCCCCCCC | 8 | -1 | 1 | 3 | 3
CCCNC(=O)Nc1ccc2c(c1)C(=O)N(C)[C@H]1CC[C@@H](CC(=O)OC)O[C@H]1CO2 | -10 | / | / | / | /
COC(CNC(=O)[C@H](Cc1c[nH]c2ccccc12)NC1(C(=O)NCc2ccccc2)CCCCC1)OC | -6 | / | / | / | /
C[C@@H]1[C@@H](O)C[C@@]2(C[C@H](O)c3cc(Cl)ccc3O2)O[C@H]1c1ccccc1Cl | -2 | / | / | / | /
O=C(O)c1ccc(N/N=C/c2cc3cc4c(cc3nc2Cl)OCCO4)cc1 | -7 | -3 | 8 | -7 | 39*
COC(=O)C1=C(C)NC(C)=C(C(=O)OC)C(N2C(=O)CCC2=O)C1 (centres undefined) | 4 | / | / | / | /
COc1ccc(COC[C@H](C)N2C[C@@H](C)[C@H](CN(C)S(=O)(=O)c3ccc(F)cc3)OCCCC[C@H](C)Oc3ccc(NC(=O)Nc4ccccc4)cc3C2=O)cc1 | -4 | / | / | / | /
CCN(CC)c1ccc(/C=N/NC(=S)NC)c(O)c1 | 2 | 1 | 5 | -7 | 26
O=C(NCCc1ccccc1F)c1ccc2c(c1)ncn2C1CCCCC1 | -8 | / | / | / | /
O=C(O)CC/C(=C/c1cccc(NC(=O)c2ccccc2Cl)c1)c1nc2ccccc2s1 | 2 | / | 12 | / | 37*
COC(=O)C1=CNC=C(C(=O)OC)C1c1ccc(Cl)cc1 | 0 | -9 | + | -22 | 6
Cc1ccc(C)c(S(=O)(=O)N2CCN(C(C(=O)Nc3ccc(F)cc3)c3ccccc3)CC2)c1 (centres undefined) | -4 | -2 | 3 | 1 | 9
O=C(Cc1ccccc1)NC1CCCc2c1cnn2-c1ccc(F)cc1F (centres undefined) | 7 | / | / | / | /
O=C1NC(=O)/C(=C\c2ccc(Oc3ccc([N+](=O)[O-])cn3)cc2)S1 | -13 | 1 | -2 | 5 | 35*
CCOC(=O)N1CCN(C(=O)C[C@@H]2C(=O)N(Cc3ccc(OC)cc3)C3=CCN(C(=O)OC(C)(C)C)C[C@]32C(=O)OCC)CC1 | -13 | / | / | / | /
CCOC(=O)c1cc(NC(=O)c2ccccc2)c(=O)oc1-c1ccccc1 | 3 | 14 | 2 | -1 | 33*
O=C(NN=Cc1ccccc1Cl)c1ccccc1 | 2 | / | 0 | / | 1
Cc1ccsc1C1Nc2ccc3ncccc3c2C2=C1C(=O)CC(C)(C)C2 (centres undefined) | -8 | 3 | -3 | 8 | 28
CCOC(=O)C1=C(C)NC(C)=C(C(=O)OCC)C1c1ccc(OC)c(OC)c1 | 2 | / | 7 | / | 6
CCCCCN=Cc1c(C)[nH]n(-c2nc3ccccc3s2)c1=O | 6 | 53* | -2 | 0 | 23
CCOC(=O)[C@@]12CCCC3=C1N(CCC3)C(=O)[C@H]2CC(=O)NCc1cccc(C(F)(F)F)c1 | -6 | / | / | / | /
COc1cc(/C=N/NC(=O)/C(=C\c2ccc([N+](=O)[O-])cc2)NC(=O)c2ccccc2)cc(OC)c1O | -34 | -8 | -1 | -1 | 43*
Cc1cc2[nH]c(=O)c(=O)[nH]c2cc1S(=O)(=O)NCc1ccc(Cl)cc1 | / | -10 | 48* | 2 | 24
CCc1cc(=O)n2[nH]c(C)c(-c3ccc(OC)cc3)c2n1 | 4 | -7 | 0 | -1 | -1
CSc1ccc(/C=N/n2c(C)nc3ccccc3c2=O)cc1 | -2 | 17 | -1 | 0 | 10
COc1ccc(-c2coc3cc(OC)ccc3c2=O)cc1 | 0 | / | 7 | / | 17
CCOC(=O)CSc1ccc(-c2nc3cc(C)c(C)cc3[nH]2)cn1 | 7 | -7 | 24 | 2 | 23
CC(C)OCCCn1c(=NC(=O)c2cccs2)c(C#N)cc2c(=O)n3ccccc3nc21 | -21 | 1 | + | -63 | 4
